mHTT-CaM PPI inh: inhibitors of human mutant huntingtin-calmodulin interaction. 190,000 compounds, 3.6% hits. AlphaScreen His-mHTT/GST-CaM binding, luminescence. P42858. inhibition, % at 15 µM;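 note: 0% = both proteins with DMSO and 100% = one protein alone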
Pf apPOL block: Pf-apPOL DNA polymerase inhibition; Recombinant Pf-apPOL, molecular beacon fluorescence, 1.5 h; inhibition, % at 10 µM; 210,000 compounds, 0.25% hits; AID 1794808
* = called active by the depositor; i = inactive; nt = no result given. Only some compounds are listed: those with a hit (about 3.5% of all), similar ones and a draw of the others. Cut-off read from the data, not from the text of the source: active = inhibition above about 50%; inactive = the rest.

SMILES | mHTT-CaM PPI inh | Pf apPOL block
COc1ccc(N=Cc2cc3c(cc2O)OC(N)=C(C#N)C3c2cccc(F)c2)cc1 (stereo not given) | 81.0* | 3.7
COC(=O)C12CC3CC(CC(NC(=O)c4ccc(Cn5ccnc5)cc4)(C3)C1)C2 | 0.4 | -0.9
Cc1ccc(S(=O)(=O)NC2=NS(=O)(=O)c3ccccc32)cc1 | -7.0 | -7.4
COc1ccccc1N1CCN(Cc2cc([N+](=O)[O-])c(O)c3ncccc23)CC1 | 100.2* | 2.5
Cc1nc(N)sc1-c1csc(Nc2cccc(O)c2)n1 | 51.4* | 1.0
COc1ccc(OC)c(NC(=O)c2c(N)sc3c2CCCCC3)c1 | 64.5* | -4.1
O=C(c1ccncc1)N1CCC(n2nc(-c3ccsc3)ccc2=O)CC1 | 15.6 | -6.1
O=C(O)c1ccc(NCc2ccc3c(c2)OCO3)cc1 | -3.0 | 4.9
COc1ccc(S(=O)(=O)C(CNC(=O)c2ccc3c(c2)OCO3)c2cccs2)cc1 (stereo not given) | -2.7 | -1.3
O=C1CCC[C@@H]2C[C@@]3(C[C@@H]4CCN1[C@H]24)Nc1cc(Cl)c(Cl)cc1NC3=NCc1ccccc1 | 98.3* | -5.2
O=C(Nc1ccc2c(c1)OCO2)C1CCCN(c2nnc3ccc(C(F)(F)F)cn23)C1 (stereo not given) | 37.9 | -5.0
COc1ccc(-c2csc(Nc3ccccn3)n2)cc1OC | 49.7 | -4.6
O=C(Nc1cc2c3c(c1)CC(=O)N3CCC2)c1cnccn1 | -3.0 | -0.5
CNC(=O)c1cc(C)nc2ccc(C)cc12 | -1.2 | 83.9*
Cc1ccc(C)c(NC(=O)Cn2cc3c(n2)CCCCC3)c1 | -2.3 | -5.4
COc1ccc(CN2COc3ccc4c(=O)c(-c5ccccc5)c(C)oc4c3C2)cc1 | 11.6 | -8.6
COCCCN1COc2ccc3c(=O)c(-c4ccccc4OC)c(C(F)(F)F)oc3c2C1 | -1.0 | -3.2
Cc1nn(C(=O)CCN2C(=O)c3ccccc3C2=O)c(C)c1Br | -3.0 | 71.4*
O=C(Nc1ccccc1)N1CCCN(c2nc3cccnc3s2)CC1 | 0.0 | -3.8
CCn1c(-c2ccccc2)csc1=Nc1ccc(S(=O)(=O)O)cc1 | 17.0 | -2.9
O=C(c1cc2ccccc2[nH]1)N1CCC2(CC1)NC(=O)N(Cc1ccc(F)cc1)C2=O | 70.2* | -3.4
O=C(CSc1nnc(-c2ccco2)c(-c2ccco2)n1)Nc1nccs1 | 70.0* | 8.7
N#CC1=C(N)N(c2cccc(Br)c2)C2=C(C(=O)CCC2)C1c1cccs1 (stereo not given) | 68.0* | 1.5
O=C(c1cc(-c2ccccc2)n[nH]1)N1CCc2nc3cc(-c4ccccc4)[nH]n3c(=O)c2C1 | 39.9 | -0.1
CC(=O)n1c2c(c3ccccc31)OC(N)=C(C#N)C2c1cccc(F)c1 (stereo not given) | 6.0 | -2.3
SMILES | mHTT-CaM PPI inh | Pf apPOL block
Cn1c2ccccc2c(=O)c2c(=O)n(Cc3ccco3)c(CN3CCCCC3)nc21 | 20.9 | -7.7
COc1ccc(/C=C2\OC(=O)c3c2cc(C)[nH]c3=O)cc1OC | 1.0 | -3.3
O=[N+]([O-])c1cc(C(F)(F)F)ccc1F | -7.1 | nt
C1CCCN(C2CCN(C3CC4CCC3C4)CC2)CC1 (stereo not given) | 81.0* | -6.6
CCn1c(CCNC(=O)c2cccc(N(C)C)c2)nc2c(C)cccc2c1=O | 58.7* | 0.6
OCCN(CCO)CC(O)COCC12CC3CC(CC(C3)C1)C2 (stereo not given) | 100.1* | -3.3
C[C@@]12CCC=C[C@H]1[C@H](c1ccc(Br)cc1F)N(Cc1ccccc1)C2=O | 89.7* | -4.3
COc1ccc(C2C=C(c3ccc(F)cc3)Nc3ncnn32)c(OC)c1 (stereo not given) | 1.0 | -4.0
CSc1ccc(C2Oc3nc(SC)nnc3-c3ccccc3N2C(C)=O)cc1 (stereo not given) | 35.0 | -0.6
NC(=O)c1ccc(NC(=O)CSc2nc(C(F)(F)F)cc(=O)[nH]2)cc1 | -22.0 | -0.7
CC(C)N1CCN(C(=O)c2cc3cn(C(C)C)cc3s2)CC1 | 22.4 | -5.3
O=C(NCCN1CCOCC1)c1ncn[nH]1 | -8.1 | nt
COCCN=C1Nc2ccccc2NC12CCCN(C(=O)Cc1c(F)cccc1Cl)C2 (stereo not given) | 46.2 | -0.4
CC(=O)N1CCN(CC(=O)N2N=C(c3ccc(F)cc3)CC2c2ccccc2)CC1 (stereo not given) | 34.9 | -0.6
CCc1ccc(-n2c(SCC(=O)NC(C)CC)nc3n[nH]c(C)c3c2=N)cc1 (stereo not given) | 91.0* | -3.1
CC(C)n1cc2cc(C(=O)N(C)C)sc2c1 | 11.7 | 1.2
CC1(C)CC(=O)C2=C(C1)N=C1c3ccccc3C(=O)C1C2c1ccccc1Cl (stereo not given) | 13.0 | 10.7
Cc1ccc(C(=O)N2CCC(CCNS(=O)(=O)c3c(C)noc3C)CC2)cc1 | 61.9* | -0.6
COc1cc(C(=O)O/N=C(\N)c2cccnc2)cc(OC)c1OC | i | -0.1
COc1ccccc1NC(=O)c1ccc(N2CCNC(c3ccccc3)C2)nc1 (stereo not given) | 32.4 | 1.2
COc1cccc(N2CCN(c3nc(C(=O)N4CCCC(C)C4)cs3)CC2)c1 (stereo not given) | 43.9 | -3.3
COc1ccc(-c2ccc(CN3C(C(C)C)C(=O)N(Cc4cn(CCC5OCCO5)nn4)CCS3(=O)=O)cc2)cc1OC (stereo not given) | 49.4 | 7.5
O=C(NCCc1ccccc1)N1CCN(Cc2nc(-c3ccco3)cs2)CC1 | 3.1 | 1.1
Cc1cc(OCC(=O)Nc2ccc(O)c(-c3nc4ccccc4o3)c2)ccc1Cl | 0.7 | 0.5
O=C(CC1CCCCC1)N1CCN(c2nc(CN3CCCCC3)cs2)CC1 | 14.8 | 1.9
SMILES | mHTT-CaM PPI inh | Pf apPOL block
Brc1cccc(CNc2cc3c(cc2Br)OCCO3)c1 | 78.0* | 1.5
CCC(C)NC(=O)c1cnn2c(C)c(Cc3c(C)cc(C)cc3C)c(C)nc12 (stereo not given) | 27.0 | 31.0
O=C(O)c1ncnc2nc[nH]c12 | 99.1* | nt
Fc1ccc(C2C3=C(Nc4ncnn42)c2ccccc2OC3c2cccc(F)c2)cc1 (stereo not given) | 27.0 | -4.6
O=C(Nc1nccs1)c1cc2cc(Br)ccc2oc1=Nc1ccc(F)cc1 | -2.0 | -2.6
CSc1ccc(C2Oc3ccccc3C3=C2C(c2cccs2)n2ncnc2N3)cc1 (stereo not given) | 38.0 | -5.2
CC1=NN(c2ccccc2)C(=O)/C1=C/c1ccc(-c2ccccc2Cl)o1 | 8.0 | -2.4
COC(=O)c1ccc(Oc2c(C)oc3c4c(ccc3c2=O)OCN(Cc2cccnc2)C4)cc1 | 0.0 | -0.2
Brc1ccc(-c2ccc(CNCc3ccco3)o2)cc1 | 91.8* | -8.6
CCOC(=O)c1ccccc1NC(=O)C1CCCN(c2cc(-n3cccn3)ncn2)C1 (stereo not given) | -14.5 | -10.8
CN(CC(=O)N1N=C(c2cccs2)CC1c1ccccc1)C(=O)C1CCCC1 (stereo not given) | 20.8 | -1.3
Cc1ccccc1NC(=O)c1ccc(C(=O)Nc2ccccc2C)cc1 | -4.8 | 61.4*
CCCn1cnc2c1c(=O)n(C1CCCC1)c(=O)n2-c1cccc(F)c1 | -1.0 | -3.2
O=[N+]([O-])c1ccc(COc2ccc(-c3[nH]ncc3-c3nc4ccccc4s3)c(O)c2)cc1 | 99.9* | -6.7
Cc1cc(Br)ccc1NC(=O)C1c2ccccc2C(=O)N(C)C1c1cccs1 (stereo not given) | 1.0 | 12.2
CCCCN(CCCC)S(=O)(=O)c1ccc(C(=O)Nc2nnc(C)o2)cc1 | 58.0* | -7.3
Cn1nc(-c2nnc(-c3ccccc3F)o2)c2c1CCN(C(=O)c1ccc(F)cc1)C2 | 17.2 | -3.2
O=C(Nc1nc2c(s1)CN(C(=O)COc1ccccc1)CC2)c1cnccn1 | 9.1 | 10.7
Cc1ccc(C2CCCN2C(=O)Cc2ccc(Cl)cc2)cc1 (stereo not given) | 57.8* | -1.0

Bioassay records as filed in PubChem BioAssay.
